Measured values: PubChem BioAssay (NCI)
The panel holds about 79,000 compounds, 15% with a hit somewhere; the sample as a whole holds those more often. Values without a mark were called inactive. Activity calls are given as the source filed them. No stated cut-off is given here; in the data, active means growth inhibition above about 70%; inactive means the rest.

Legend:
[1] = NCI Yeast Anticancer Drug Screen. Data for the rad50 strain (AID 155);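 further: 0% = growth of vehicle-only cultures of the same strain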; settings: S. cerevisiae rad50 strain growth inhibition, stronger effect = higher value
In short: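 Readout: growth inhibition relative to vehicle-treated cultures. Compound exposure was carried out in a genetically defined yeast strain deficient in DNA damage repair.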

[2] = NCI Yeast Anticancer Drug Screen. Data for the mec2-1 strain (AID 157); settings: S. cerevisiae mec2-1 strain, stronger effect = higher value
In short: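 Vehicle-treated cultures served as reference for growth inhibition of compound-exposed mec2-1 yeast.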

[3] = NCI Yeast Anticancer Drug Screen. Data for the sgs1 mgt1 strain (AID 161);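 further: 0% = growth of cultures given vehicle only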; settings: S. cerevisiae sgs1 mgt1 strain, stronger effect = higher value
In short: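 Genetically altered yeast, compound exposure, growth inhibition relative to vehicle.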

[4] = NCI Yeast Anticancer Drug Screen. Data for the cln2 rad14 strain (AID 165);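 further: 0% = growth equal to vehicle treated cultures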; settings: S. cerevisiae cln2 rad14 strain, stronger effect = higher value
In short: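 Each compound was tested on cln2 rad14 yeast. Inhibition of growth was calculated against vehicle-exposed controls.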

[5] = NCI Yeast Anticancer Drug Screen. Data for the bub3 strain (AID 167); settings: S. cerevisiae bub3 mutant strain, stronger effect = higher value
In short: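 Readout: yeast growth inhibition, expressed relative to vehicle-only wells. The test organism is a mutant strain from a panel with lesions in DNA repair or checkpoint genes.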

[6] = NCI Yeast Anticancer Drug Screen. Data for the mlh1 rad18 strain (AID 175); settings: S. cerevisiae mlh1 rad18 strain growth inhibition, stronger effect = higher value
In short: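 Vehicle-treated cultures served as the reference for growth inhibition in a yeast strain carrying DNA damage repair alterations exposed to each compound.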

[7] = at 5.0 µM (retest, dose inferred, filed as 0.5)
[8] = at 50.0 µM (retest, dose inferred, filed as 5.0)

SMILES | growth inhibition [1, 7] | growth inhibition [1, 8] | growth inhibition ([1]; at 50.0 µM) | growth inhibition [2, 7] | growth inhibition [2, 8] | growth inhibition ([2]; at 50.0 µM) | growth inhibition [3, 7] | growth inhibition [3, 8] | growth inhibition ([3]; at 50.0 µM) | growth inhibition [4, 7] | growth inhibition [4, 8] | growth inhibition ([4]; at 50.0 µM) | growth inhibition [5, 7] | growth inhibition [5, 8] | growth inhibition ([5]; at 50.0 µM) | growth inhibition [6, 7] | growth inhibition [6, 8] | growth inhibition ([6]; at 50.0 µM)
Cc1csc(N)[n+]1CCC(=O)[O-] | -1% | -3% | -3.95% | -1% | -2% | -23.1% | -1% | -2% | -2.8% | -3% | 3% | 31.5% | -1% | 1% | -14.6% | 0% | -3% | -24.5%
COc1cccc(/C=C2/Sc3scc(-c4ccccc4)[n+]3C2=O)c1O | 14% | 20% | 80.4% (active) | -9% | 21% | 55.6% | -5% | 23% | 82.3% (active) | -12% | 18% | 61.8% | -17% | 64% | 93.1% (active) | 12% | 66% | 94.1% (active)
NC(=O)C12OC3CC(CC(C3)O1)O2 | -25% | -10% | 5.95% | -8% | -17% | 11.4% | -9% | 12% | 11.3% | -1% | 3% | 71.2% (active) | 2% | 5% | 2.75% | 9% | -22% | 11.2%
O=c1[nH]c(CN2CCCCC2)nn1-c1ccccc1 | -1% | 3% | 8.25% | 0% | 3% | 10.1% | -1% | 1% | 9.75% | 4% | -1% | 69.4% | 0% | -4% | 14.6% | -2% | 1% | 2.45%
O=C(O)C1(Cc2ccc3c(c2)CCC3)Cc2ccccc2C1=O (stereo not given) | 9% | 9% | 89.9% (active) | -6% | -6% | 92.4% (active) | 3% | 3% | 87.5% (active) | 3% | 3% | 88.2% (active) | -7% | -7% | 90.2% (active) | 1% | 1% | 87% (active)
Oc1ccc2ccccc2c1CNc1ccc2ccccc2c1 | 8% | 57% | 95.9% (active) | 10% | 15% | 98.7% (active) | 11% | 69% | 98.8% (active) | -1% | 18% | 97.8% (active) | 0% | 60% | 95.4% (active) | 12% | 67% | 98.5% (active)
CCc1cccc(C(C)(C)C)c1NC(=S)/N=C/C(C(=O)c1ccccc1)=C(\O)c1ccccc1 | -4% | 70% (active) | 77.2% (active) | -11% | 66% | 55.3% | -10% | 43% | 68.9% | -13% | 45% | 48.1% | -12% | 48% | 80.3% (active) | -4% | 65% | 75.6% (active)
CCC(C)(C)c1ccc(OC(=O)C(C)OC(C)=O)cc1 (stereo not given) | 12% | 33% | 82% (active) | -5% | 48% | 84.9% (active) | 0% | 68% | 88% (active) | 1% | 21% | 49.9% | -5% | 53% | 87.2% (active) | -10% | 46% | 86.7% (active)
O=C1C=CC(=O)c2cc(Sc3ccccc3)c(=O)ccc21 | 16% | 37% | 81.2% (active) | 29% | 38% | 42.2% | 25% | 98% (active) | 71.7% (active) | 33% | 72% (active) | 39.4% | 30% | 98% (active) | 37% | 33% | 37% | 87% (active)
C/C(=N\NC(=O)C[n+]1ccccc1)c1sc(-c2nc(C)c(/C(C)=N/NC(=O)C[n+]3ccccc3)s2)nc1C | 95% (active) | 97% (active) | 97.2% (active) | 97% (active) | 99% (active) | 96.8% (active) | 98% (active) | 97% (active) | 96.9% (active) | 92% (active) | 97% (active) | 93% (active) | 95% (active) | 97% (active) | 96.8% (active) | 93% (active) | 98% (active) | 96.4% (active)
Nc1ccc2nc(Nc3ccc(Cl)c(Cl)c3)cnc2c1 | -17% | 97% (active) | 85.7% (active) | -1% | 97% (active) | 86.5% (active) | 7% | 97% (active) | 87.7% (active) | 14% | 97% (active) | 87.2% (active) | 28% | 95% (active) | 83.8% (active) | 25% | 87% (active) | 80.8% (active)
CCN(CC)C(C)(C)C(=O)/C=C/c1ccc(Cl)c(Cl)c1 | 13% | 97% (active) | 92.7% (active) | 3% | 97% (active) | 99.2% (active) | 6% | 97% (active) | 82.7% (active) | -8% | 96% (active) | 47.9% | 5% | 98% (active) | 96% (active) | 0% | 95% (active) | 95% (active)
O=C(OCCN=c1c2ccccc2ccc2ccccc12)c1ccccc1 | 0% | 97% (active) | 42% | -14% | 94% (active) | 31.4% | -43% | 83% (active) | 65.3% | 22% | 36% | 29.8% | 2% | 98% (active) | 71% (active) | -19% | 98% (active) | 15.7%
COC(=O)C1C(C(=O)OC)C2(OC(c3ccc(Cl)cc3)=CC2=O)C12OC(c1ccc(Cl)cc1)=CC2=O (stereo not given) | 2% | 74% (active) | 89.8% (active) | 12% | 99% (active) | 92% (active) | 12% | 96% (active) | 90% (active) | 4% | 63% | 89.8% (active) | -1% | 90% (active) | 92% (active) | 13% | 98% (active) | 87.2% (active)
CCCc1cc2c(cc1CS(=O)(=O)CC)OCO2 | -4% | 9% | -9.1% | -4% | -2% | 2.3% | -7% | -5% | 1.1% | -7% | 0% | 23.3% | 23% | 17% | 16.7% | -4% | -6% | 3.75%
CCC1C(c2ccccc2O)c2cc3c(cc2OC1N1CCOCC1)OCO3 (stereo not given) | -18% | 98% (active) | 85.9% (active) | -32% | 99% (active) | 88.3% (active) | -42% | 98% (active) | 88.2% (active) | 9% | 99% (active) | 88.9% (active) | -50% | 99% (active) | 88.8% (active) | -13% | 98% (active) | 91.2% (active)
CCCCCNc1ccc2c(cc1=O)C(NC(C)=O)CCc1cc(OC)c(OC)c(OC)c1-2 (stereo not given) | 16% | 89% (active) | 13.4% | 10% | 97% (active) | 19.8% | 11% | 98% (active) | 18.2% | 16% | 93% (active) | 71.7% (active) | 21% | 97% (active) | 45.2% | 19% | 95% (active) | 24.9%
N#CC1=C(N)OC(c2ccccc2)=C(C#N)C1c1ccccc1[N+](=O)[O-] (stereo not given) | 5% | 5% | -8.2% | 9% | 8% | 38.1% | 12% | -8% | 22.7% | 11% | 5% | 72.5% (active) | -1% | -4% | 39.1% | 2% | 7% | 23.3%
OCC1CCc2[nH]c3ccccc3c2C1 (stereo not given) | -159% | -160% | -7.95% | -53% | -59% | -6.55% | -67% | -68% | -4.2% | -56% | -76% | 30.9% | -65% | -58% | 12% | -128% | -123% | 3.5%
Cc1cc(C(=O)O)c(C)cc1SSc1cc(C)c(C(=O)O)cc1C | -12% | 72% (active) | 51.4% | 11% | 74% (active) | 9.25% | 4% | 76% (active) | 54.7% | -5% | 70% (active) | 3.7% | -13% | 63% | 41.4% | -3% | 81% (active) | 69.2%
